Only some compounds are listed: those with a hit (about 2.2% of all), similar ones and a draw of the others.
ABCB6 inh MLPCN: blocks the human ABCB6 transporter | AID 602162 | fluorescence ratio to DMSO, % at 10 µM | K562-ABCB6 porphyrin accumulation, flow cytometry, 1 h; stronger effect = lower value | 360,000 compounds, 0.19% hits | Q9NP58;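 active = fluorescence ratio to DMSO below 75%, the collection mean minus 3 SD; inconclusive = too few cells collected in the well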;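 note: signal is porphyrin accumulated inside mitochondria; lower ratio means ABCB6 inhibition with less porphyrin fluorescence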
Target sequence (Q9NP58 whole entry, looked up): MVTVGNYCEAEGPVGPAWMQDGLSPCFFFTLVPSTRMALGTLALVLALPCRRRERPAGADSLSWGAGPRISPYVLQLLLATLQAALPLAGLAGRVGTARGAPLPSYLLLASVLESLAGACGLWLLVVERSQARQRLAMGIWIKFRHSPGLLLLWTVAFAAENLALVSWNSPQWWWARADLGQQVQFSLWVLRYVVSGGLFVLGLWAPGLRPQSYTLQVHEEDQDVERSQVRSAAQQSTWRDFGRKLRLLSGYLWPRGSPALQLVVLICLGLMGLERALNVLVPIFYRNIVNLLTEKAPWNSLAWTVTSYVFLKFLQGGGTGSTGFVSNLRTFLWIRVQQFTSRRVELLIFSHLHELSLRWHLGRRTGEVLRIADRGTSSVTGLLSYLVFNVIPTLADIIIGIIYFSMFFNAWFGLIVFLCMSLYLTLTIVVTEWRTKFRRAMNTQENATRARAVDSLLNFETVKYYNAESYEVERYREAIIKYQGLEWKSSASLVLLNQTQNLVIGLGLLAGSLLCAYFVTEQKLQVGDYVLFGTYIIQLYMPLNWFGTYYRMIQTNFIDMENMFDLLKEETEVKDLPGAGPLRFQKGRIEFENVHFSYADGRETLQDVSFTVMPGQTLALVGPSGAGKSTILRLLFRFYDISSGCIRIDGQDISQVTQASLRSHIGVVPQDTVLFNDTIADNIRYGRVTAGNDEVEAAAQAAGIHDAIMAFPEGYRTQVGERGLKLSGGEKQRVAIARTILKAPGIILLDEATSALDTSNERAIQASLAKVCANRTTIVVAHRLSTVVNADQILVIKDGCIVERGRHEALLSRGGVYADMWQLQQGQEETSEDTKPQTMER
Cardio protect: modulators protecting cardiomyocytes from myocardial damage; 360,000 compounds, 0.63% hits; AID 588492; H9c2 cardiomyocytes, H2O2 injury protection, ATPLite, 2 h; protection from H2O2 cell death, % at 20 µM;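 active = compounds giving at least 50% protection of heart cells from peroxide-induced death in the single-dose screen, raw or plate-pattern-corrected value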
MIN6 prolif-1: induces beta-cell replication in MIN6 cells; 330,000 compounds, 0.29% hits; proliferation, % at 10 µM; MIN6 cells proliferation, ATPlite luminescence, 48 h; cells starved in 0.2% serum; 100% = growth in 10% serum;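 active = compounds whose signal lies at least 3.5 SD above the mean of all wells on their plate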
iPSC survival up: hiPSC single-cell survival enhancement; ATPlite luminescence; 100% = ROCK inhibitor wells, 0% = DMSO; survival enhancement, % at 20 µM; 360,000 compounds, 0.044% hits; AID 602274; in the data active = survival enhancement above about 18%;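 note: cells exposed to compounds for 16 hours before the ATP read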
Myeloid diff 2: myeloid differentiation induction; ER-HoxA9 myeloid progenitors, lysozyme-GFP differentiation, flow cytometry; calls only at 10 µM; 360,000 compounds, 1% hits; AID 624256;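 active = normalized GFP-positive differentiation at or above the plate's own cutoff, the solvent-only control mean plus 3 SD; inconclusive = no clear call, values can overlap the other calls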;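 note: cells exposed to compound for four days before flow analysis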
MIN6 prolif-2: confirmation of inducers of beta-cell replication in MIN6 cells | shares compounds with MIN6 prolif-1 | MIN6 beta-cell proliferation, ATPlite luminescence, 48 h; cells kept in 0.2% serum; scaled between 0.2% and 10% serum | proliferation increase, % at 50 µM | 920 tested, under 10 active | AID 463095;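 active = proliferation increase above 40% at any of the four tested concentrations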
ABCB6 blocker 1: blocks the human ABCB6 transporter; ratio response (% of DMSO), % at 10 µM; shares compounds with ABCB6 inh MLPCN; 700 tested, under 10 active; AID 602430; K562-ABCB6 porphyrin accumulation, flow cytometry, 1 h; stronger effect = lower value;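 active = repeat-averaged ratio response below 75% of DMSO, the collection mean minus 3 SD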;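 note: median porphyrin fluorescence at 575 nm with 488 nm excitation from mitochondria; lower ratio means less porphyrin signal so ABCB6 inhibition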
Myeloid diff: myeloid differentiation induction. shares compounds with Myeloid diff 2. ER-HoxA9 myeloid progenitors, GFP/Mac1 double-positive flow. calls only. 2,300 compounds, 2% hits;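 active = share of green or green-and-red cells above 9 and 9% in run 1 or 4 and 3% in run 2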
GFP autofluor: counter-screen for myeloid differentiation promoters: compound fluorescence; shares compounds with Myeloid diff 2; ER-HoxA9 myeloid progenitors, no estrogen, GFP autofluorescence flow cytometry; vehicle wells 0%, positive control 100%; fluorescence response, % (test concentration not listed); 2,300 compounds, 7.4% hits;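 active = over 5% cells positive for green fluorescent reporter, or over 2% positive for both it and APC stain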
Each line names hits and unclear results; the compound was inactive in the other large screens (follow-up assays come after a bar, where shown).

Fc1ccc(CNCCc2ccccc2F)cc1	none
CCOP(=S)(OCC)Oc1cc(C)nc(C(C)C)n1	none (no result: MIN6 prolif-1)
CC(=O)N1CCC2(CC1)CC(=O)c1cc(OCC(=O)N3CCN(C)CC3)ccc1O2	ABCB6 inh MLPCN 58.0 | ABCB6 blocker 1 inactive
CCCCn1c(O)c(C(C)=NC(C)c2ccccc2)c(=O)[nH]c1=O (configuration not stated)	ABCB6 inh MLPCN 72.0 (no result: Myeloid diff 2) | ABCB6 blocker 1 inactive
Fc1ccc(CNCCc2c[nH]c3ccccc23)cc1	ABCB6 inh MLPCN 69.0 | ABCB6 blocker 1 inactive
O=C(Cc1cc(=O)oc2cc(O)ccc12)NN=Cc1ccc(N(CCCl)CCCl)cc1	none (no result: MIN6 prolif-1) | Myeloid diff inactive | GFP autofluor inactive
COC(=O)C1=C(c2c(C)noc2C)C[C@@H]2CC[C@H]1N2C(=O)N1CCCCC1	none
CCOC(=O)c1c(-n2c(C)cc(/C=C3/C(=O)NC(=O)N(CC)C3=O)c2C)sc2c1CCCC2	ABCB6 inh MLPCN 73.0 | ABCB6 blocker 1 inactive
CCOC(=O)[C@]12Cc3ccccc3[C@H]1N(CCC(=O)OC)C(=O)c1ccccc12	Myeloid diff 2 active (no result: Cardio protect, MIN6 prolif-1) | Myeloid diff inactive | GFP autofluor inactive
CCCNC(=O)N1[C@H]2CC[C@@H]1C(C(=O)OC)=C(c1ccc3ccccc3c1)C2	none | Myeloid diff inactive | GFP autofluor inactive
O=C1CN=C(c2ccc(Br)cc2)c2oc3ccccc3c2N1	none
CCOC(=O)c1sc(N=Nc2c(O)[nH]c(=O)[nH]c2=O)c(C(=O)OCC)c1C	none (no result: ABCB6 inh MLPCN, Cardio protect, iPSC survival up, Myeloid diff 2)
CCC(CC)NCc1c[nH]c2ccccc12	Myeloid diff 2 active | Myeloid diff inactive | GFP autofluor inactive
COc1ccc(-n2c(/C=C/c3ccc4c(c3)OCO4)nc3ccccc3c2=O)cc1	none
CCCCn1c(O)c(C(CC)=Nc2ccc(OCC)cc2)c(=O)[nH]c1=O	ABCB6 inh MLPCN 74.0 | ABCB6 blocker 1 inactive
CCN(CC)CCN=C(C)c1c(O)n(-c2ccccc2OC)c(=O)[nH]c1=O	none
O=C(CCN1CCOCC1)NCC(=O)Nc1ccc(Br)cc1C(=O)c1ccccc1	ABCB6 inh MLPCN 70.0 | ABCB6 blocker 1 inactive
CC/C(=N\NC(=O)c1ccccc1)c1c(O)n(C2CCCCC2)c(=O)[nH]c1=O	MIN6 prolif-1 11.6 | MIN6 prolif-2 inactive
COC(=O)C1=C(c2ccc(OC(F)(F)F)cc2)C[C@@H]2CC[C@H]1N2C(=O)NC1CCCCC1	none | Myeloid diff inactive | GFP autofluor inactive
Nc1c(C(=O)NCc2ccco2)c2nc3ccccc3nc2n1Cc1ccccc1	none
CSc1ncc(CN2CCCC(C(=O)c3sccc3C)C2)cn1 (configuration not stated)	none
CCCCn1c(O)c(C(CC)=Nc2ccc(OC)cc2OC)c(=O)[nH]c1=O	none
C[N+](C)(C)CC1CCCC(C[N+](C)(C)C)C1=O (configuration not stated)	ABCB6 inh MLPCN 43.0, Myeloid diff 2 inconclusive (no result: MIN6 prolif-1) | ABCB6 blocker 1 68.0
O=c1[nH]c(=S)[nH]c(O)c1/C=C1/C=c2ccccc2=N1	Myeloid diff 2 active (no result: MIN6 prolif-1) | Myeloid diff inactive | GFP autofluor 16.2
COC(=O)C1=C(c2ccc3ccccc3c2)C[C@@H]2CC[C@H]1N2C(=O)NC1Cc2ccccc2C1	none
CC(=O)c1ccc(OC(NC(=O)c2ccco2)C(Cl)(Cl)Cl)cc1 (configuration not stated)	MIN6 prolif-1 7.2, Myeloid diff 2 active | MIN6 prolif-2 inactive | Myeloid diff inactive | GFP autofluor inactive
COC(=O)C1=C(c2cc3ccccc3s2)C[C@@H]2CC[C@H]1N2C(=O)N1CCOCC1	none | Myeloid diff inactive | GFP autofluor inactive
CCN(CC)Cc1c[nH]c2ccccc12	none

Screening results deposited in PubChem by several laboratories.
